# Results filed as inconclusive are left out. Activity calls are given as the source filed them. The call rests on the fitted dose curve; in most records, active means well fitted inhibition curve with a large enough effect; inconclusive means small, poorly fitted or top-dose-only effect; inactive means no such curve, though single readings can be large or run the other way.
# Test: Primary qHTS for small molecule stabilizers of the endoplasmic reticulum resident proteome: Secreted ER Calcium Modulated Protein (SERCaMP) assay (AID 1508630)
# Settings: SH-SY5Y GLuc-SERCaMP (Gaussia luciferase released on ER calcium loss) secretion, thapsigargin, luminescence; series mostly up to 38.4 µM; activity change, negative = inhibition: at the top concentration
# Excerpt: Assay Provider: Brandon K. Harvey Ph.D.
# National Institute on Drug Abuse, National Institutes of Health, Baltimore, MD
# Endoplasmic reticulum (ER) dysregulation is associated with human pathologies including neurodegenerative, cardiovascular, muscular, and diabetic conditions. Maintenance of ER calcium is critical for functions of the ER and its depletion can lead to loss of ER resident proteins, in a process termed exodosis. Therapeutic compounds capable of attenuating the redistribution of ER proteins under pathological conditions may slow or stop disease progression. To identify such compounds, we performed a quantitative high-throughput screen (qHTS) using the SERCaMP assay, which monitors secretion of ER resident proteins triggered by calcium depletion.
# SERCaMP was initially developed as a reporter of ER calcium homeostasis using a Gaussia luciferase with a modified signal peptide and carboxy-terminus (GLuc-SERCaMP), modifications that confer secretion of the reporter in response to ER calcium depletion (Henderson et al., 2014). The assay was used to screen 9,501 compounds, including a collection of drugs approved by the FDA (US), EMA (EU), NHI (Japan), and HC (Canada) regulatory agencies (Huang et al., 2011). Since the SERCaMP reporter reflects the exodosis phenomenon (Trychta et al., 2018a), compounds identified in the screen have the potential to prevent exodosis by different mechanisms such as stabilizing ER calcium or augmenting ERS retrieval.
# 1. Henderson, M.J., Wires, E.S., Trychta, K.A., Richie, C.T., and Harvey, B.K. (2014). SERCaMP: a carboxy-terminal protein modification that enables monitoring of ER calcium homeostasis. Mol Biol Cell 25, 2828-2839.
# 2. Huang, R., Southall, N., Wang, Y., Yasgar, A., Shinn, P., Jadhav, A., Nguyen, D.T., and Austin, C.P. (2011). The NCGC pharmaceutical collection: a comprehensive resource of clinically approved drugs enabling repurposing and chemical genomics. Sci Transl Med 3, 80ps16.
# 3. Trychta, K.A., Back, S., Henderson, M.J., and Harvey, B.K. (2018a). KDEL Receptors Are Differentially Regulated to Maintain the ER Proteome under Calcium Deficiency. Cell Rep 25, 1829-1840 e1826.
# SEQUENCE No. (1, 2, 3, etc.); […] (e.g., Cells, Incubation, Reagent, etc.); VALUE and DESCRIPTION.
# 1; Reagent; 5 uL; 1000 SH-SY5Y cells per wells
# 3; Compound; 23 nL; Control inhibitor / compound library
# 5; Reagent; 100 nM; Thapsigargin
# 7; Reagent; 1 uL; 0.5x coelenterazine
# 8; Detection; Luminescence; ViewLux imaging system
# NOTES (numbers refer to sequence above)
# 1; SH-SY5Y human neuroblastoma cells stably expressing GLuc-SERCaMP (SH-SY5Y-GLuc-ASARTDL) cells were seeded in 1,536 well white tissue culture treated plates (Corning, Cat# 7464) in DMEM-high glucose-sodium pyruvate (ThermoFisher Scientific, Cat #10569) supplemented with 10% bovine growth serum (Hyclone), 10 U/ml penicillin (Gibco), 10 ug/ml streptomycin (Gibco), and 20 mM HEPES.
# 2; Assay plates were incubated for 5 hour at 37C in a humidified incubator containing 5% CO2.
# 3; qHTS libraries (23 nl, final concentrations of 1.53 uM, 7.67 uM, 38.3 uM) or controls (neutral control: DMSO, positive control: dantrolene) were added using a Kalypsis pin-tool Robotic System equipped with 1536 pinheads.
# 4; Cells were then incubated for 16 hours at 37C, 5% CO2.
# 5; Thapsigargin was added at 100 nM to deplete ER calcium stores.
# 6; Cells were incubated for 4 hour (37 °C, 5% CO2)
# 7; Gaussia luciferase in the medium was measured by adding 1 ul of 0.5x coelenterazine (final concentration 0.07x) prepared in Gaussia Luciferase Glow Assay Buffer (Pierce), without addition of the Cell Lysis Buffer Reagent.
# 8; Luminescence was measured using a ViewLux […] CCD imaging system (Perkin Elmer) equipped with clear filters. […] The same controls were also used for the calculation of the Z' factor, a measure of assay quality control, as previously described (Zhang et al., 1999). […]
# On the % scale 0 is the no-effect control and ±100 the full control effect.
Structure (SMILES),"activity change, negative = inhibition",Potency
CCCCN(CCCC)CC(O)c1cc(Cl)cc2c1-c1ccc(Cl)cc1C2=Cc1ccc(Cl)cc1 (stereo not given),-21.3% (inactive),
CCOC(=O)c1c(CSc2ccccc2)n(C)c2cc(Br)c(O)c(CN(C)C)c12,-28.6% (inactive),
CN(C)CCOc1ccc(C(=C(CCCl)c2ccccc2)c2ccccc2)cc1,31.1% (inactive),
O=C1C(c2c(O)[nH]c3ccccc23)=Nc2ccccc21,,inactive
CNC(=O)[C@H](Cc1ccccc1)NC(=O)[C@H](CC(C)C)[C@H](CSc1cccs1)C(=O)NO,45.9% (inactive),
COc1cc(F)c(C(C)C)cc1-c1ccc(C(F)(F)F)cc1CN1C(=O)O[C@H](c2cc(C(F)(F)F)cc(C(F)(F)F)c2)[C@@H]1C,113% (inactive),
COc1cc([C@@H]2c3cc4c(cc3[C@@H](O[C@@H]3O[C@@H]5CO[C@@H](C)O[C@@H]5[C@H](O)[C@@H]3O)[C@H]3COC(=O)[C@H]23)OCO4)cc(OC)c1O,,inactive
CCc1cccc(CC)c1NC(=O)N1Cc2[nH]nc(NC(=O)c3ccc(N4CCN(C)CC4)cc3)c2C1,0% (inactive),
CC1=C(CC(=O)O)c2cc(F)ccc2C1=Cc1ccc(S(C)=O)cc1 (stereo not given),0% (inactive),
CN[C@@H]1[C@@H](O)[C@@H](O[C@@H]2[C@@H](O)[C@H](O[C@H]3O[C@H](CN)[C@@H](O)[C@H](O)[C@@H]3O)[C@@H](N)C[C@@H]2NC(=O)[C@@H](O)CN)OC[C@]1(C)O,183% (inactive),
CN(C)S(=O)(=O)c1ccc2c(c1)C(=Cc1cc3c([nH]1)CCCC3)C(=O)N2,43.5% (inactive),
CC1(C)CC(=O)c2c(C(F)(F)F)nn(-c3ccc(C(N)=O)c(NC4CCC(O)CC4)c3)c2C1 (stereo not given),91.2% (inactive),
CC(C)N(CCCNC(=O)Nc1ccc(C(C)(C)C)cc1)C[C@H]1O[C@@H](n2cc(Br)c3c(N)ncnc32)[C@H](O)[C@H]1O,338% (inactive),
CC(C)c1onc(-c2c(Cl)cccc2Cl)c1COc1ccc(C=Cc2cccc(C(=O)O)c2)c(Cl)c1,-16.5% (inactive),
CC(=O)N1CCN(c2ccc(OCc3nn(C)c(C)c3-c3cccc4c(CCCOc5cc(C)c(Cl)c(C)c5)c(C(=O)O)n(Cc5cccnc5)c34)cc2)CC1,79.5% (inactive),
Cc1cnc(CNC(=O)c2c(=O)c3ccc(N4CCCN(C)CC4)nc3n3c2sc2ccccc23)cn1,2.98% [at 21.6 µM] (inactive),
CN1N=C(N)c2cn([C@@H]3O[C@H](COP(=O)(O)O)[C@@H](O)[C@@H]3O)c3ncnc1c23,52.4% (inactive),
CC1=C[C@@H]2[C@@H]([C@@H](O)C[C@@]3(C)[C@H]2C[C@@H](C)[C@]3(O)C(=O)CO)[C@@]2(C)Cc3cnn(-c4ccccc4)c3C=C12,53.1% (inactive),
Cc1cc2c(cc1C1(c3ccc(C(=O)O)cn3)CC1)C(C)(C)CCC2(C)C,0% (inactive),
CCNC(=O)c1noc(-c2cc(C(C)C)c(O)cc2O)c1-c1ccc(CN2CCOCC2)cc1,98.7% (inactive),

Structure (SMILES),"activity change, negative = inhibition",Potency
CCC(=O)N1CCN(c2ccc(-n3c(=O)ccc4cnc5ccc(-c6cnc7ccccc7c6)cc5c43)cc2C(F)(F)F)CC1,0% (inactive),
CNC(=O)c1ccc2c(C(=Nc3cccc(CN(C)C)c3)c3ccccc3)c(O)[nH]c2c1,219% (inactive),
C[C@@]1(C(=O)Nc2ccc(F)nc2)CCCN1c1nc(Nc2cc(C3CC3)[nH]n2)c2cccn2n1,202% (inactive),
CN1CCN(c2ncc(-c3cc(Cl)cc(Cl)c3Cl)c(N)n2)CC1,27.6% (inactive),
CC1CCN(c2cc(N3CCN(C)CC3)ccc2NC(=O)c2cc(C#N)c[nH]2)CC1,77.2% (inactive),
CC(=O)OCC(=O)[C@@]1(O)CC[C@H]2[C@@H]3CCC4=CC(=O)C=C[C@]4(C)[C@@H]3[C@@H](O)C[C@@]21C,7.5% (inactive),
Cc1c(-c2cccc3c(CCCOc4cccc5ccccc45)c(C(=O)O)n(Cc4cccnc4)c23)c(COc2ccc(N3CCN([S+](=O)([O-])N(C)C)CC3)cc2)nn1C,76.1% (inactive),
Nc1ncnc2c1ncn2[C@@H]1O[C@H](CO)[C@@H](O)[C@@H]1O,,inactive
CCOc1ccccc1N=Nc1c(C)[nH]n(-c2nc(-c3ccccc3)cs2)c1=O,0% (inactive),
CCC(=C(CC)c1ccc(O)cc1)c1ccc(O)cc1,-2.51% (inactive),
CC[C@H]1OC(=O)[C@H](C)[C@@H](O[C@H]2C[C@@](C)(OC)[C@@H](O)[C@H](C)O2)[C@H](C)[C@@H](O[C@@H]2O[C@H](C)C[C@H](N(C)C)[C@H]2O)[C@](C)(O)C[C@H](C)C(=NOCOCCOC)[C@H](C)[C@@H](O)[C@]1(C)O,36.7% (inactive),
CC1(C)[C@H]2CC[C@]3(C)[C@@H](C(=O)C=C4[C@@H]5C[C@@](C)(C(=O)O)CC[C@]5(C)CC[C@]43C)[C@@]2(C)CC[C@@H]1O,23.2% (inactive),
O=C1C(CCC(O)c2ccc(F)cc2)C(c2ccc(O)cc2)N1c1ccc(F)cc1 (stereo not given),-35% (inactive),
CCCCCCCCCCCCCC(=O)N[C@H](CO)[C@H](O)c1ccc([N+](=O)[O-])cc1,5.84% (inactive),
CCC(=O)OCC(=O)[C@@]1(OC(=O)CC)[C@@H](C)C[C@@H]2[C@H]3CCC4=CC(=O)C=C[C@]4(C)[C@@]3(F)[C@@H](O)C[C@@]21C,38% (inactive),
CCC=CC[C@H]1C(=O)CC[C@@H]1CC(=O)OC,0% (inactive),
COc1nccc(-c2c(-c3ccc(F)cc3)ncn2C2CCNCC2)n1,8.63% (inactive),
COc1cc([C@H]2Oc3cc([C@H]4Oc5cc(O)cc(O)c5C(=O)[C@H]4O)ccc3O[C@H]2CO)ccc1O,101% (inactive),
CCN(CCO)CCCOc1ccc2c(Nc3cc(CC(=O)Nc4cccc(F)c4)[nH]n3)ncnc2c1,49.2% (inactive),
COc1cc(C=CC(=O)O)ccc1O,-26.9% (inactive),
